Laboratory results from PubChem BioAssay AID1578 (Sanford-Burnham Center for Chemical Genomics, 2009).
Screen size: about 290,000 compounds; about 3,000 (1%) were called active. The sample holds actives, similar compounds and a random draw of the others, so the mix is not that of the screen. Values without a mark were called inactive. No stated cut-off is given here; in the data, active means inhibition mostly above about 36% (no sharp cut-off); inactive means mostly below about 34%.

Experiment: inhibition of NOD1-driven NF-kB reporter – cell-based, luminescence, uHTS, primary screen (AID 1578);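 further: HEK-293T reporter cells stimulated with the NOD1 agonist gamma-tri-DAP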
Conditions: NOD1-driven NF-kB luciferase reporter cells, at 4 µM, active compounds read high

SMILES	inhibition
CCOC(=O)c1c(C)oc2c1c(C=NC1CCS(=O)(=O)C1)c(O)c1ccccc12 (stereo unspecified)	75.8% (active)
CCc1ccc(NC(=O)CN2CCCN(S(=O)(=O)c3ccc(F)cc3)CC2)cc1	-21.6%
Cc1c(CBr)[n+](=O)c2c(n1[O-])C(Br)CCC2Br (stereo unspecified)	-9.7%
NC(=S)N/N=C/c1coc2ccc(Cl)cc2c1=O	9.6%
CC(=O)c1c(C)[nH]c(C(=O)OCC(=O)Nc2ccccc2Cl)c1C	51.1% (active)
C=CCn1c(=O)c2ccc(C(=O)NCc3ccccc3)cc2n(Cc2cccc(Cl)c2)c1=O	61.7%
COc1cc2ncnc(NCc3cccc(Cl)c3)c2cc1OC	44.2%
Cc1ccccc1NC(=O)C(=Cc1ccc(C(=O)O)cc1)C(=O)Nc1ccccc1C	39.4% (active)
COCC(C)n1c(SC(C)C(=O)NC2CCCCC2C)nc2ccccc2c1=O (stereo unspecified)	-27.1%
CC(=O)N1c2ccccc2C(C)(C)C2CCC(C)CC21 (stereo unspecified)	-5.9%
CCN(CC)S(=O)(=O)c1ccc2c(c1)c(=O)c(C(=O)NCCOC)cn2C	-12.6%
CC1=CN2C(=N)/C(=C/c3ccco3)C(=O)N=C2S1	-63.4%
CCN1C(=O)C(O)(CC(=O)/C=C/C=C/c2ccccc2)c2ccccc21 (stereo unspecified)	-4.8%
COC(CNC(=O)c1cn(C)c2ccc(S(=O)(=O)N(C)C3CCCCC3)cc2c1=O)OC	-18.2%
CCCN(CCC)C(=S)NC(=O)c1ccc(-c2ccccc2)cc1	52.6% (active)
Cn1c(=O)n(/N=C/c2ccccc2)c2ccccc21	-23.6%
N#Cc1ccc(C(=O)NCC2CCCCC2)cc1	0.9%
CCOC(=O)C1CCN(C(=O)CCCn2nc(C)c3c(C)n(-c4ccc(C)cc4)nc3c2=O)CC1	-4.8%
CCCN(CC(=O)Nc1ccc(C(N)=O)cc1)CC(=O)Nc1ccc(Cl)cc1Cl	-30.3%
CC(C)Sc1nnc(NC(=O)C2CC2)s1	37.9% (active)
COc1ccc(-c2cn3c4c(sc3n2)CCCC4)cc1	1.4%
COC(=O)c1cc(C)ccc1OCc1ccc([N+](=O)[O-])cc1	-8.7%

SMILES	inhibition
Cc1cccc(CSC(Nc2ccc(F)cc2)=C(C#N)C#N)c1	83.7% (active)
Cc1ccc(Nc2nc(N)nc(CSC(=S)N3CCOCC3)n2)c(C)c1	-10%
COc1ccc(CCNC(=O)CCn2c(SCC#N)nc3ccccc3c2=O)cc1OC	10.3%
CCN1CCSc2ccc(C(=O)Nc3ccc(NC(C)=O)cc3)cc21	4%
COc1ccc(CCNC(=O)C2CCN(S(=O)(=O)c3ccc4c(c3)oc(=O)n4C)CC2)cc1OC	-10.7%
Cc1ccc(C(=O)NC2CC3CCC(C2)N3Cc2ccco2)cc1 (stereo unspecified)	-13.6%
O=C(NCCc1ccccc1)C(=O)NCC1OCCCN1S(=O)(=O)c1cccs1 (stereo unspecified)	-40.9%
O=[N+]([O-])c1ccc(-c2ccc(/C=N/Nc3nc(N4CCCCC4)nc(N4CCCCC4)n3)o2)cc1	7.6%
COCc1[nH]nc2c1C(c1ccc(OC)c(OC)c1)C(C#N)=C(N)O2 (stereo unspecified)	-5.1%
Oc1ccc(/C=N/Nc2ccnc3cc(Cl)ccc23)c(O)c1O	-3.8%
Cc1ccc(C2C(=O)c3ccccc3C2=O)cc1	-11%
Cc1ccc(-c2nn(C)c(=O)c3ccccc23)cc1CNC(=O)Cn1nc(-c2ccccc2)c2ccccc2c1=O	12.8%
COC(=O)c1c(C)n(-c2ccc(C)cc2)c2ccc(O)cc12	18.7%
O=C(NNC(=S)Nc1ccccc1)c1ccccc1[N+](=O)[O-]	-34.4%
CC(C)(C)c1cnnn1-c1ccc(C(=O)CCl)cc1	77.3% (active)
Oc1[nH]c2ccc(Br)cc2c1N=NC(=S)Nc1ccc(F)cc1	-7.9%
C=CCOc1ccccc1CN(C(=O)CCl)c1ccc2c(c1)OCO2	64.3% (active)
CCC(C)c1ccc(OCC(=O)NNC(=O)C2CCCCC2)cc1 (stereo unspecified)	-4.3%
COc1cccc(/C=C/C(=O)c2ccc(NC3=NCCCS3)cc2)c1	-44.4%
COc1ccccc1CNCc1cccc(Oc2ccccc2)c1	-7.9%
Cc1ccc2c(Cl)cc(Cl)c(OCC(=O)NC(C)(C)C)c2n1	-11.5%
Cc1csc(NC(=O)CSc2nnc3ncccn23)n1	-6.2%

SMILES	inhibition
CCOC(=O)CNC(c1ccccc1)c1cc(Br)ccc1NC(=O)CCN1CCOCC1 (stereo unspecified)	69.7% (active)
Cc1ccc(-c2cn3cc(C)ccc3n2)cc1	92.4% (active)
CCOC(=O)CSc1nc(-c2ccccc2)cc(C(F)(F)F)n1	-48.1%
C(=N\n1cnnc1)/c1cccc2ccccc12	7.2%
COCC(=O)N(Cc1cc2cc(OC)ccc2[nH]c1=O)c1ccc(C)cc1	-12.1%
COc1cc(OC)cc(C(=O)NNC(=S)NC2CC2)c1	-35.8%
COc1ccc(C(=O)NC2CCCc3c2cnn3-c2cccc(C)c2C)o1 (stereo unspecified)	0.8%
COC(=O)CCc1ccc(O)cc1	-24%
CC1CN(Cc2ccccc2)c2ccccc2NC1=S (stereo unspecified)	108% (active)
CCn1nc(NC(=O)c2cccnc2)c2cc3cccc(C)c3nc21	-11.6%
OC(CNCCc1ccc(Cl)cc1)COc1cc(Cl)ccc1Cl (stereo unspecified)	-10.1%
COC(=O)Nc1ccc(N2CCOCC2)c(S(=O)(=O)N2CCOCC2)c1	-18%
CCOC(=O)C1=C(N)Oc2cc(O)ccc2C1c1ccc([N+](=O)[O-])cc1 (stereo unspecified)	67.7% (active)
Cc1ccc(S(=O)(=O)NC(Cc2ccccc2)C(=O)NN)cc1 (stereo unspecified)	-27.9%
COC(=O)c1c(C)noc1-c1ccc(Cl)cc1	-8.4%
Cc1ccc(C2=[N+]([O-])C3(CCCCC/C3=N\O)N(O)C2(C)C)o1 (stereo unspecified)	14.4%
COc1ccccc1C1C(C#N)=C(N)N(c2cccnc2)C2=C1C(=O)CC(C)(C)C2 (stereo unspecified)	-21.9%
Cc1ccc(NC(=O)c2cncc(Br)c2)c([N+](=O)[O-])c1	5.4%
COc1cccc(/C=N/N(C)C2=NS(=O)(=O)c3ccccc32)c1O	-15.4%
CCC/C(O)=C1\C(=O)CCCC1=NCCc1c(C)[nH]c2ccc(C)cc12	-7.7%
Cc1ccc(-c2nc3[nH]c(=O)cc(NC(=O)c4cccs4)n3n2)cc1	-1.6%
Cc1ccnc(NC(=O)/C=C/c2ccccc2[N+](=O)[O-])c1	-40.4%
